Experiment in all cases: NCI-60 one-dose screen, 48 h (100 = growth as untreated, 0 = no growth, -100 = all killed)
Holding throughout (conditions): 10 µM unless noted

For test [1], the system named is NCI-H23 lung.
The test system of test [2] is NCI-H226 lung.
For test [3], the system named is NCI-H322M lung.
In test [4] the test system is HOP-62 NSCLC.
Test [5] deals with NCI-H460 lung.
In test [6] the test system is HOP-92 NSCLC.
For test [7], the system named is NCI-H522 lung.
Test [8] relates to A549/ATCC NSCLC.
The subject of test [9] is 786-0 renal.
The test system of test [10] is COLO 205 colon.
For test [11], the system named is DU-145 prostate.
Test [12] has as its system K-562 leukemia.
For test [13], the system named is MALME-3M melanoma.
The subject of test [14] is MDA-MB-231 breast.
Test [15] has as its system RXF 393 renal.
Test [16] relates to SF-268 CNS.
Test [17] relates to SF-539 CNS.
Test [18] has as its system UACC-257 melanoma.
Test [19] has as its system M14 melanoma.
Test [20] has as its system SF-295 CNS.

This passage reports growth results from PubChem BioAssay (NCI).

Compounds without any hit were thinned out: in the full panel of roughly 83,000, 20% have a hit.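 Results are percent growth after 48 hours of single-concentration exposure. 100 means growth as in untreated cells, lower positive values show inhibition; negative values down to -100 show cell death.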 A number with no mark means an inactive call. Calls of active or inactive are those of the source. The calls were made as follows: active = growth percent below 10; inactive = the rest.

As to `Cn1c2ccc(Br)cc2c2c3c(c4c5ccccc5[nH]c4c21)C(=O)N(O)C3=O`, the growth in [1] was -42.6% (active); in [2], 24.1%; in test [3] it was -68% (active); in test [4], -67.8% (active); in test [5], -14.8% (active); in test [6], -77.3% (active). For the same molecule, the growth in [7] is -67% (active); in test [8] it was -13.8% (active); in test [9], -93.8% (active); in test [10] it was -84.4% (active); in test [11] it was -71.1% (active); in test [12], -8.92% (active). The growth is -85% (active) in test [13]; -74.1% (active) in [14]; -99.5% (active) in [15]; -45.7% (active) in [16]; -92.6% (active) in test [17]; -33.7% (active) in test [18]. For the same molecule, the growth in [19] is -78.2% (active).
As for `COc1cc(-c2nn(-c3cccc(NC(=O)Nc4ccc(Cl)c(C(F)(F)F)c4)c3)cc2-c2ccncc2)ccc1Cl`, the growth in test [1] is 5.69% (active); in test [2] it was 12.1%; in test [3], 32.3%; in test [4], 5.4% (active); in [5], 1.7% (active); in [6], -37.5% (active). The growth in test [7] is -13.9% (active); in test [8], -10.4% (active); in [9], 15.1%; in test [10] it was -91.6% (active); in test [11], 20.3%; in [12], 3.8% (active). The growth was -14.9% (active) in test [13]; -52.4% (active) in test [14]; -27.8% (active) in [15]; 13.8% in [16]; 6.56% (active) in test [17]; -37.6% (active) in [18]. Also, in test [19], the growth is -11.6% (active).
As to `COc1cc(-c2nn(-c3cccc(NC(=O)c4ccccc4)c3)cc2-c2ccncc2)ccc1Cl`, the growth is 33.8% in [1]; 39.1% in test [2]; 52.3% in test [3]; 27.1% in test [4]; 2.74% (active) in test [5]; 9.19% (active) in [6]. Further, the growth in test [7] is -29.6% (active); in [8], 4.81% (active); in test [9], 21.3%; in test [10], 2.21% (active); in test [11], 11.6%; in test [12], 2.59% (active). In addition, the growth in [13] is 22.4%; in test [14], 5.8% (active); in test [15], -19.2% (active); in test [16], 18.7%; in test [17], -15% (active); in [18] it was 8.64% (active). Moreover, in [19], the growth was -3.82% (active).
As for `COc1ccc(C2C=C(c3ccc(OC)c(OC)c3)N=C3SC=C(C)N32)c(Br)c1` (configuration not stated), the growth is 99.2% in test [1]; 99.2% in test [2]; 95.8% in test [3]; 108% in test [4]; 105% in [5]; 156% in test [6]. The growth in test [7] was 96.7%; in test [8] it was 103%; in test [9], 111%; in test [10], 108%; in [11], 109%; in test [12], 96.5%. The growth was 99% in [13]; 112% in test [14]; 106% in [15]; 105% in test [16]; 93.6% in test [17]; 117% in test [18]. Also, the growth in test [19] was 101%.
As for `NC(=N\N=C/c1ccc(O)cc1)/C(N)=N\N=C/c1ccc(O)cc1`, the growth is 90.9% in [1]; 101% in test [2]; 77.5% in [3]; 79.3% in [4]; 35.9% in [5]; 79% in [6]. Also, the growth was 31.4% in test [7]; 52.5% in [8]; 52.6% in [9]; 124% in test [10]; 63% in [11]; 23.7% in test [12]. Moreover, the growth in test [13] is 65.3%; in test [14] it was 64.8%; in test [15], 105%; in test [16], 58.4%; in test [20], 29.2%; in [18], 85.4%. For the same molecule, in [19], the growth was 39.5%.
On to `COc1ccc(/C=C2\CN(Cc3cn(CCNc4ccnc5cc(Cl)ccc45)nn3)C/C(=C\c3ccc(OC)c(OC)c3)C2=O)cc1OC`, for which the growth was 48% in test [1]; 17% in test [2]; 44.7% in [3]; -7.73% (active) in [4]; -28.5% (active) in [5]; -16.1% (active) in test [6]. The growth in test [7] was -67.8% (active); in test [8], 22.7%; in test [9], 15.9%; in test [10] it was 10.1%; in test [11], 0.0798% (active); in test [12], 2.21% (active). The growth in [13] was -27.7% (active); in test [14] it was -0.28% (active); in test [15], -52.1% (active); in test [16], 9.6% (active); in test [17] it was -12.5% (active); in test [18], 5.32% (active). Besides, the growth in [19] is 3.7% (active).
As to `COc1cc(-c2nn(-c3cccc(NC(=O)Nc4cc(C(F)(F)F)cc(C(F)(F)F)c4)c3)cc2-c2ccncc2)ccc1Cl`, the growth in test [1] is -3.3% (active); in test [2], 8.68% (active); in [3], 26.1%; in [4] it was -77.6% (active); in test [5], -49.7% (active); in test [6] it was -50.2% (active). Besides, the growth in test [7] was -34.4% (active); in test [8], -23.8% (active); in test [9], -71.1% (active); in [10], -98.7% (active); in test [11], 3.89% (active); in [12], -10.7% (active). Besides, the growth in [13] is -10.7% (active); in test [14] it was -92% (active); in test [15], -68.1% (active); in test [16], -46.3% (active); in test [17] it was -53.5% (active); in test [18], -45.1% (active). Moreover, in [19], the growth is -42.1% (active).
With `CCCOC(=O)n1cccc1`, the growth in test [1] was 99%; in test [2] it was 104%; in test [3] it was 135%; in test [4], 94.3%; in [5] it was 110%; in test [6] it was 97%. Also, the growth was 112% in [7]; 96.8% in test [8]; 98.5% in test [9]; 107% in test [10]; 108% in test [11]; 115% in test [12]. The growth in test [13] was 147%; in test [14], 99%; in test [15], 102%; in [16], 98.4%; in test [20], 122%; in [18] it was 102%. In addition, the growth in [19] was 101%.
